Among the data in PubChem BioAssay (NCI) are growth values, retold here.

Where “and” joins values, the source holds several entries; their conditions need not be identical. Equal entries are not always repeated. This is part of a sample that, as a whole, favours compounds with a hit. Of some 83,000 tested, about 20% had one in any assay.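 Percent growth is the endpoint: 0 to 100 indicates growth inhibition (40 means 60% inhibition), 0 means no net growth, and negative values indicate cell death.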 Calls of active or inactive are those of the source. The calls were made as follows: active = growth percent below 10; inactive = the rest.

Experiment in all cases: NCI-60 one-dose screen, 48 h (100 = growth as untreated, 0 = no growth, -100 = all killed)
Common to all, as to conditions: 10 µM unless noted

Test [1] deals with SR leukemia.
Test [2] relates to RPMI-8226 leukemia.
Test [3] has as its system OVCAR-8 ovarian.
For test [4], the system named is OVCAR-5 ovarian.
The subject of test [5] is OVCAR-4 ovarian.
Test [6] relates to IGROV1 ovarian.
Test [7] relates to OVCAR-3 ovarian.
Test [8] has as its system HS 578T breast.
Test [9] relates to NCI/ADR-RES ovarian.
Test [10] relates to SK-OV-3 ovarian.

As to `CC1CCCc2sc3nc(NNC(=O)c4cnccn4)n(-c4ccccc4)c(=O)c3c21` (stereo unspecified), the growth in [1] was 1.65% (active) and 26.4% (inactive); in test [2], 24.4% (inactive) and 11.4% (inactive); in [3], 12% (inactive) and 9.28% (active); in test [4] it was 29.6% (inactive) and 36.6% (inactive); in test [5], -3.93% (active) and -20.4% (active); in test [6], 16.9% (inactive) and 14.1% (inactive). Moreover, the growth in test [7] is 0.919% (active) and -3.1% (active); in [8], 49.1% (inactive) and 38.1% (inactive); in test [9] it was 3.02% (active) and 5.41% (active).
Regarding `COc1cc(C(=O)c2ccc3c(c2)OCO3)cc(OC)c1OC`, the growth is 19.8% (inactive) and 12% (inactive) in [1]; 29.6% (inactive) and 34% (inactive) in test [2]; 33.9% (inactive) and 36.5% (inactive) in test [3]; 62.3% (inactive) and 63.4% (inactive) in [4]; 80.8% (inactive) and 53.9% (inactive) in test [5]; 11.1% (inactive) and 30.7% (inactive) in test [6]. In addition, the growth was -38.3% (active) and -26.6% (active) in test [7]; 19.2% (inactive) and -19.2% (active) in test [8]; 10.9% (inactive) and 25% (inactive) in test [9].
As to `COc1ccc2ccccc2c1/C=N/N1CCCCC1`, the growth in test [1] is 108% (inactive); in [2], 91.3% (inactive); in [3], 95.4% (inactive); in test [4] it was 98.7% (inactive); in [5], 99.5% (inactive); in test [6], 116% (inactive). Moreover, the growth is 103% (inactive) in test [7], 98.5% (inactive) in [8] and 90.9% (inactive) in [9].
As to `COc1ccc2cc3[n+](cc2c1OC)CCc1cc2c(cc1-3)OCO2`, the growth in [1] was 50% (inactive) and 68.8% (inactive); in test [3], 44.8% (inactive); in test [4] it was 70.5% (inactive); in [5], 47.8% (inactive) and 79.1% (inactive); in [10] it was 88.1% (inactive) and 104% (inactive); in [6] it was 84.4% (inactive) and 74.8% (inactive). Further, the growth in [7] was 55.4% (inactive) and 54.2% (inactive); in [8] it was 79.6% (inactive) and 73.5% (inactive); in [9] it was 99% (inactive) and 101% (inactive).
On to `CCN(CC)CCCC(C)Nc1ccnc2cc(Oc3ccccc3)ccc12` (stereo unspecified), for which the growth in [1] was 9.09% (active) and 33.9% (inactive); in [3], 63.1% (inactive) and 77.7% (inactive); in test [4], 82.7% (inactive) and 90.8% (inactive); in [5], 75.2% (inactive) and 92.9% (inactive); in [10] it was 91.2% (inactive) and 97.2% (inactive); in test [6], -53.5% (active) and 63.2% (inactive). In addition, the growth in test [7] was 83.4% (inactive) and 85.8% (inactive); in test [8], 69% (inactive); in test [9], 102% (inactive) and 96.9% (inactive).
For the compound `CCN(CC)CCCC(C)N(Cc1ccccc1)CC(O)c1ccc(Cl)cc1` (stereo unspecified), the growth in test [1] is 119% (inactive) and 98.1% (inactive); in test [2], 99.9% (inactive) and 96.7% (inactive); in test [3], 105% (inactive) and 102% (inactive); in test [4], 91.2% (inactive); in test [5], 116% (inactive) and 112% (inactive); in [6], 113% (inactive) and 101% (inactive). In addition, the growth in test [7] was 109% (inactive) and 100% (inactive); in [8] it was 93.8% (inactive) and 111% (inactive); in [9], 108% (inactive) and 98.3% (inactive).
Turning to `CC(C)CNC(=O)c1ccccc1C(=O)NC1(C(=O)NCC(C)C)CCCC1`, the growth in test [1] was 110% (inactive) and 90.5% (inactive); in [2], 105% (inactive); in [3], 101% (inactive) and 104% (inactive); in test [4], 98.6% (inactive) and 98.3% (inactive); in [5], 107% (inactive) and 111% (inactive); in test [6], 111% (inactive) and 102% (inactive). Moreover, the growth in test [7] is 116% (inactive) and 109% (inactive); in test [8], 110% (inactive) and 105% (inactive); in test [9], 106% (inactive) and 105% (inactive).
On to `CCOC(=O)C(C(=O)OCC)C(c1ccccc1)N1CCN(c2ccccc2)CC1` (stereo unspecified), for which the growth in test [1] was 97.9% (inactive) and 101% (inactive); in [2], 102% (inactive) and 103% (inactive); in [3], 101% (inactive) and 90.3% (inactive); in [4] it was 112% (inactive) and 111% (inactive); in [5], 102% (inactive) and 113% (inactive); in test [6], 107% (inactive). Moreover, the growth in test [7] was 123% (inactive) and 120% (inactive); in test [8], 103% (inactive) and 104% (inactive); in test [9] it was 107% (inactive).
Consider `CC(=O)Nc1ccc2cc3ccc(NC(C)=O)cc3nc2c1`, for which the growth was 72.3% (inactive) in test [1]; 54.5% (inactive) and 94.8% (inactive) in [2]; 88.7% (inactive) and 85.6% (inactive) in test [3]; 89.2% (inactive) and 63.4% (inactive) in test [4]; 87.1% (inactive) and 98.3% (inactive) in test [5]; 85.8% (inactive) and 101% (inactive) in test [6]. Moreover, the growth in test [7] was 85.8% (inactive) and 99.2% (inactive); in [8], 84.3% (inactive) and 87.3% (inactive); in [9] it was 99.9% (inactive) and 97.7% (inactive).
`Cn1cnc([N+](=O)[O-])c1Sc1ncnc2nc[nH]c12`: the growth was 44.9% (inactive) in test [1]; 50% (inactive) and 75.4% (inactive) in [3]; 61.8% (inactive) and 71.6% (inactive) in [4]; 39.7% (inactive) and 53.2% (inactive) in [5]; 16.9% (inactive) in test [10]; 74.5% (inactive) and 83.4% (inactive) in [6]. Further, the growth in [7] is 50.8% (inactive) and 39.5% (inactive); in [8], 79.6% (inactive) and 69.1% (inactive); in [9], 67.2% (inactive) and 57.4% (inactive).
As for `OCc1ccccn1`, the growth was 96.9% (inactive) in [1]; 108% (inactive) in [3]; 105% (inactive) in test [4]; 113% (inactive) in [5]; 117% (inactive) in [10]; 116% (inactive) in test [6]. For the same compound, the growth is 112% (inactive) in test [7], 106% (inactive) in [8] and 109% (inactive) in test [9].
For the compound `O=C=NC(c1ccccc1)(c1ccccc1)c1ccccc1`, the growth in test [1] was 96.2% (inactive); in test [3], 97.4% (inactive); in [4], 99.1% (inactive); in [5] it was 115% (inactive); in [10], 89.1% (inactive); in test [6], 105% (inactive). For the same compound, the growth in test [7] was 116% (inactive); in test [8], 111% (inactive); in test [9], 109% (inactive).
In the case of `O=C(Nc1ccc([N+](=O)[O-])cc1Cl)c1cc(Cl)ccc1O`, the growth was -3.74% (active) in test [1]; -31.8% (active) and 1.92% (active) in [2]; -20.6% (active) and 5.74% (active) in test [3]; 23.6% (inactive) and 41.7% (inactive) in test [4]; 22.6% (inactive) and 17.4% (inactive) in test [5]; 14.4% (inactive) in test [6]. The growth in test [7] is -10.7% (active) and -2.45% (active); in test [8], -6.4% (active) and -20.7% (active); in test [9] it was -26.7% (active) and -15.9% (active).
As for `Cc1nn(-c2ccccc2)nc1C(=O)Nc1ccccc1C(=O)NCC1CC1`, the growth is 54.5% (inactive) in test [1]; 92.9% (inactive) and 92% (inactive) in [2]; 95.8% (inactive) and 30.7% (inactive) in test [3]; 99.6% (inactive) and 86.8% (inactive) in test [4]; 106% (inactive) and 40.5% (inactive) in test [5]; 108% (inactive) and 33.7% (inactive) in test [6]. In addition, the growth is 133% (inactive) and 54.2% (inactive) in test [7]; 127% (inactive) and 24.2% (inactive) in [8]; 89.6% (inactive) and 41.4% (inactive) in test [9].
Turning to `Cn1cc(-c2cc3c(Nc4ccc(CC(=O)Nc5cc(C(C)(C)C)on5)cc4)ncnc3[nH]2)cn1`, the growth was 2.58% (active) in test [1]; -2.19% (active) and -22.3% (active) in test [2]; 4.54% (active) and 2.06% (active) in test [3]; -8.65% (active) and 5.67% (active) in test [4]; -12.1% (active) and 5.44% (active) in [5]; -12.2% (active) and 2.63% (active) in [6]. The growth is -15.1% (active) and -6.62% (active) in test [7]; -22.4% (active) and -15.2% (active) in [8]; 79.5% (inactive) and 80.3% (inactive) in test [9].
As for `Cc1nn(-c2ccc(Cl)cc2)c2ncnc(N/N=C/c3ccccc3O)c12`, the growth in test [1] is 4.8% (active) and 5.64% (active); in [2], 37.1% (inactive) and 11.7% (inactive); in test [3] it was 14.1% (inactive) and 14% (inactive); in test [4], 47.5% (inactive) and 52.7% (inactive); in test [5], 19.5% (inactive) and 21.9% (inactive); in [6], 23.9% (inactive) and 4.47% (active). In addition, the growth was 34.9% (inactive) and 26.7% (inactive) in test [7]; 81% (inactive) and 56.4% (inactive) in [8]; 19.1% (inactive) and 10.5% (inactive) in test [9].
Regarding `CNC(=O)c1cccnc1`, the growth is 87.4% (inactive) in test [1]; 112% (inactive) in [2]; 100% (inactive) in test [3]; 110% (inactive) in [4]; 108% (inactive) in test [5]; 111% (inactive) in test [6]. The growth is 116% (inactive) in test [7], 107% (inactive) in [8] and 97% (inactive) in test [9].
Turning to `O=[N+]([O-])c1ccccc1N(S(=O)(=O)c1ccccc1)S(=O)(=O)c1ccccc1`, the growth was 85.8% (inactive) and 101% (inactive) in [1]; 98.2% (inactive) and 95.6% (inactive) in test [3]; 105% (inactive) and 101% (inactive) in [4]; 115% (inactive) in test [5]; 109% (inactive) and 111% (inactive) in test [10]; 99.2% (inactive) and 96.7% (inactive) in [6]. Besides, the growth was 107% (inactive) and 93.5% (inactive) in test [7]; 113% (inactive) in [8]; 98.9% (inactive) and 86.3% (inactive) in test [9].
For `CC(C)N=c1cc2n(-c3ccc(Cl)cc3)c3ccccc3nc-2cc1Nc1ccc(Cl)cc1`, the growth in [1] is -35.4% (active) and 9.31% (active); in test [2], 2.57% (active) and -21.9% (active) and -42.6% (active); in test [3], 15.1% (inactive) and 48.7% (inactive) and 14.1% (inactive); in test [4], 38.3% (inactive) and 49.6% (inactive) and 11.3% (inactive); in [5], 5.39% (active) and 11.1% (inactive) and 7.85% (active); in test [6] it was 30.2% (inactive) and -9.37% (active). The growth in test [7] was -37.5% (active) and -71.1% (active) and -66.3% (active); in [8], -13.2% (active) and 13.1% (inactive); in [9] it was 23.2% (inactive) and -2.63% (active) and 39.2% (inactive).
